Here are results for nine sequences from paper PMC7862700, “An all-to-all approach to the identification of sequence-specific readers for epigenetic DNA modifications on cytosine”.

Holding throughout (experiment): DAPPL (digital affinity profiling via proximity ligation, sequencing); 10 mM Tris-HCl pH 7.5, 50 mM NaCl, 1 mM DTT, 4% glycerol, room temperature, 30 min; GST-TFs on glutathione beads, 16-mer random dsDNA library, 0.1% formaldehyde crosslink after washing; high values mean tight binding
Conditions in all cases: protein: recombinant; tags: N-terminal GST; dsDNA, one strand shown

In one experiment the target is T1, ERF (Homo sapiens, UniProt P50548 1-548).
T1 sequence: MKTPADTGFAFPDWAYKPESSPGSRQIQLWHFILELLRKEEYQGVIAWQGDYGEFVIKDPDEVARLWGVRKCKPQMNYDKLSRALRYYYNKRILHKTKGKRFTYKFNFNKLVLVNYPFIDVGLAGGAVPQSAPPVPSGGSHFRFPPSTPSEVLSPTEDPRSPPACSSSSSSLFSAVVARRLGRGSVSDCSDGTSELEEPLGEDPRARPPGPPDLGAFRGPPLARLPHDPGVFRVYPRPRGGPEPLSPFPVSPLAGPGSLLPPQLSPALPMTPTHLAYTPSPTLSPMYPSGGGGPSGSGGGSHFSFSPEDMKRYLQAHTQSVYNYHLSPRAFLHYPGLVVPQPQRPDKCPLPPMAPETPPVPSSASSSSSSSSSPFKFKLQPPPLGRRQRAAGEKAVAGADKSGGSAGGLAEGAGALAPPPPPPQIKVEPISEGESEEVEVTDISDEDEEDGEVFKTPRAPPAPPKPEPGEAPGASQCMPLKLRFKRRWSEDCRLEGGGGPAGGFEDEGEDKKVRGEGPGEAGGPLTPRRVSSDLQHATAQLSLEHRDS
In short, it runs like this: (§1)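 GST fusions of human transcription factors were expressed in yeast and captured with glutathione beads. Once given DNA barcodes and pooled alongside a tag-only sample, they were incubated for 30 min at room temperature with 200 nmole of a random double-stranded 16-mer DNA library in Tris/NaCl/DTT/glycerol buffer, then washed, crosslinked (0.1% formaldehyde), proximity-ligated, PCR-amplified and sequenced on an Illumina NextSeq500. The binding signal of each hexamer is its read frequency for a factor divided by its frequency for the tag-only sample.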

The target in a further experiment is T2, ETV3L (Homo sapiens, UniProt Q6ZN32 1-361).
T2 sequence: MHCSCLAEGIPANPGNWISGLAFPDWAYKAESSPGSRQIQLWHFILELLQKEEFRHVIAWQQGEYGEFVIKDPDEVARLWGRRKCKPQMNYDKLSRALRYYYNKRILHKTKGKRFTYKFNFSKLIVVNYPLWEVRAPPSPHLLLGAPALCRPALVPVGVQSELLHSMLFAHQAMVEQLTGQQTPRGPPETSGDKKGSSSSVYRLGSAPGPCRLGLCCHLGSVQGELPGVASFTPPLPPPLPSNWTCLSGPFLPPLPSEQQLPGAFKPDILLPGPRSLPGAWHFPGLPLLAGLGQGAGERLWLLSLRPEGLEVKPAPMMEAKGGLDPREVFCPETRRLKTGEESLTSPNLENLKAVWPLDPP
The procedure, abridged:
as §1

Another experiment has as its target T3, ETS2 (Homo sapiens, UniProt P15036 1-469).
T3 sequence: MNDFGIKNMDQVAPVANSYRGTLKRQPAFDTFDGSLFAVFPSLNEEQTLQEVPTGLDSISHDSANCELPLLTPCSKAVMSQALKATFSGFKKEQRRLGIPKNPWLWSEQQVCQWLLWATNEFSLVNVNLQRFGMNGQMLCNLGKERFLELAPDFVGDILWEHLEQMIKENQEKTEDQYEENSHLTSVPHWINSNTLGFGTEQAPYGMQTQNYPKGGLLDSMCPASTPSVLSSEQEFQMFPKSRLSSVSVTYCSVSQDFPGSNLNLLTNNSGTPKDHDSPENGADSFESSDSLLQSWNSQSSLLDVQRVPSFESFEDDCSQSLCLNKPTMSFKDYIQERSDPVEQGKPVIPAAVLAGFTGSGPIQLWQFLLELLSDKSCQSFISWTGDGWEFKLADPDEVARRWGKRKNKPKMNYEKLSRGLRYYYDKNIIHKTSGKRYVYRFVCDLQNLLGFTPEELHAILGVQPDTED
The procedure, abridged:
as §1

A further experiment deals with T4, SPDEF (Homo sapiens, UniProt O95238 1-335).
T4 sequence: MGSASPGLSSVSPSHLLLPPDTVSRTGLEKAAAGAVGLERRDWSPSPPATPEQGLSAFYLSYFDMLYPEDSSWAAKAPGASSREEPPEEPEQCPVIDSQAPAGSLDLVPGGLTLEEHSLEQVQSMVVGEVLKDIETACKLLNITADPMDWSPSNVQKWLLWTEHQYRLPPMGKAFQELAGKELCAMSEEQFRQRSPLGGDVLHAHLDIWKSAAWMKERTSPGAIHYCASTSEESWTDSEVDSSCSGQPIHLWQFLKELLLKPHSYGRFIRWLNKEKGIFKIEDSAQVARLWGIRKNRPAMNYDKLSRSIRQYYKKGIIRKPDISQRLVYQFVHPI
The procedure, abridged:
as §1

The next experiment deals with T5, ETV7 (Homo sapiens, UniProt Q9Y603 1-341).
T5 sequence: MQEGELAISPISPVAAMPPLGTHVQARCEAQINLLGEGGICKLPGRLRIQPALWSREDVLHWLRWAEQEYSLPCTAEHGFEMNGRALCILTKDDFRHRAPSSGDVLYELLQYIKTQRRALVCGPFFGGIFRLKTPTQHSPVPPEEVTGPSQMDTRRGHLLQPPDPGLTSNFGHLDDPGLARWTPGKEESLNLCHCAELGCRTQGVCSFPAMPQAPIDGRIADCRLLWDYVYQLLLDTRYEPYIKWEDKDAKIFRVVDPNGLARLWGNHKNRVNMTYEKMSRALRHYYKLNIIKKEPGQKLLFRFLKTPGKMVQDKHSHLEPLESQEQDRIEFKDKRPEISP
In short, it runs like this: as §1

The target in another experiment is T6, ELF5 (Homo sapiens, UniProt Q9UKW6-2 1-255).
T6 sequence: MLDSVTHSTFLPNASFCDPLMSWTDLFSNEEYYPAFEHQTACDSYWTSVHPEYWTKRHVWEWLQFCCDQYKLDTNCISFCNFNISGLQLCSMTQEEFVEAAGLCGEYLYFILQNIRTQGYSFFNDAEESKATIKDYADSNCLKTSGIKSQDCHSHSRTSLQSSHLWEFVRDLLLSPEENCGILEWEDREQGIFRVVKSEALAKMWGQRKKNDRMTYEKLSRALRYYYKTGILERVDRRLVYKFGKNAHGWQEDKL
The procedure, abridged:
as §1

The next experiment addresses T7, ETV3 (Homo sapiens, UniProt P41162-2 1-143).
T7 sequence: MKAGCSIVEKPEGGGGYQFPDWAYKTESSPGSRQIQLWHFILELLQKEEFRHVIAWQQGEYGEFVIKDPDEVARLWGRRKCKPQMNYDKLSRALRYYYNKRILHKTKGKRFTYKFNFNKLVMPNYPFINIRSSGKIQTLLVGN
The procedure, abridged: as §1

For a further experiment, the target named is ETV6 (Homo sapiens, UniProt P41212 1-452). The procedure, abridged:
as §1

Sequence of ETV6 (P41212 whole entry): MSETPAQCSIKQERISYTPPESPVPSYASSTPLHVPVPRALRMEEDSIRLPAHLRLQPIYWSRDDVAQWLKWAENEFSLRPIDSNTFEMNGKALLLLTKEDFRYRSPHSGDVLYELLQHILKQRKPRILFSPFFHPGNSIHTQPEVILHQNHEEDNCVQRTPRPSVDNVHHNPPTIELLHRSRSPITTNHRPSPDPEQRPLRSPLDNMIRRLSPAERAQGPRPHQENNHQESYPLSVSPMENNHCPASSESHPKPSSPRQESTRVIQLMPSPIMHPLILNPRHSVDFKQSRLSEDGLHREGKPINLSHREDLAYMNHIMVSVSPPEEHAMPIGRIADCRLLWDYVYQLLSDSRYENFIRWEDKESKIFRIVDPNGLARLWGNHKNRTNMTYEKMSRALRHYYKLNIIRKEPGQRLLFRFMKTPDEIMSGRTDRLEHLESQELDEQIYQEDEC

Turning to GTTTGA, the binding signal with ERF is 1.23 fold enrichment (6-mer frequency, TF over GST control); in the experiment with ETV3L, 1.11 fold enrichment (6-mer frequency, TF over GST control); with ETS2 it was 1.26 fold enrichment (6-mer frequency, TF over GST control); in the experiment with SPDEF, 1.11 fold enrichment (6-mer frequency, TF over GST control); with ETV7 it was 1.24 fold enrichment (6-mer frequency, TF over GST control); in the experiment with ELF5 it was 1.17 fold enrichment (6-mer frequency, TF over GST control). Further, the binding signal was 1.24 fold enrichment (6-mer frequency, TF over GST control) in the experiment with ETV3 and 1.28 fold enrichment (6-mer frequency, TF over GST control) with ETV6.

Take GACCTG: the binding signal in the experiment with ERF is 1.13 fold enrichment (6-mer frequency, TF over GST control); with ETV3L, 1.33 fold enrichment (6-mer frequency, TF over GST control); with ETS2, 1.19 fold enrichment (6-mer frequency, TF over GST control); with SPDEF, 1.12 fold enrichment (6-mer frequency, TF over GST control); with ETV7, 1.17 fold enrichment (6-mer frequency, TF over GST control); with ELF5 it was 1.21 fold enrichment (6-mer frequency, TF over GST control). Further, the binding signal in the experiment with ETV3 was 1.17 fold enrichment (6-mer frequency, TF over GST control); with ETV6, 1.14 fold enrichment (6-mer frequency, TF over GST control).

ATGGCT: the binding signal with ERF is 1.27 fold enrichment (6-mer frequency, TF over GST control); with ETV3L it was 1.37 fold enrichment (6-mer frequency, TF over GST control); in the experiment with ETS2, 1.32 fold enrichment (6-mer frequency, TF over GST control); in the experiment with SPDEF, 1.23 fold enrichment (6-mer frequency, TF over GST control); with ETV7, 1.34 fold enrichment (6-mer frequency, TF over GST control); in the experiment with ELF5, 1.25 fold enrichment (6-mer frequency, TF over GST control). Besides, the binding signal with ETV3 is 1.33 fold enrichment (6-mer frequency, TF over GST control); in the experiment with ETV6 it was 1.38 fold enrichment (6-mer frequency, TF over GST control).

TGCACA: the binding signal with ERF is 1.22 fold enrichment (6-mer frequency, TF over GST control); with ETV3L it was 1.13 fold enrichment (6-mer frequency, TF over GST control); with ETS2, 1.06 fold enrichment (6-mer frequency, TF over GST control); with SPDEF, 1.21 fold enrichment (6-mer frequency, TF over GST control); in the experiment with ETV7, 1.02 fold enrichment (6-mer frequency, TF over GST control); with ELF5, 1.07 fold enrichment (6-mer frequency, TF over GST control). In addition, the binding signal was 1.18 fold enrichment (6-mer frequency, TF over GST control) with ETV3 and 1.06 fold enrichment (6-mer frequency, TF over GST control) in the experiment with ETV6.

With CGATCC, the binding signal was 1.33 fold enrichment (6-mer frequency, TF over GST control) with ERF; 1.18 fold enrichment (6-mer frequency, TF over GST control) with ETV3L; 1.2 fold enrichment (6-mer frequency, TF over GST control) with ETS2; 1.4 fold enrichment (6-mer frequency, TF over GST control) with SPDEF; 1.1 fold enrichment (6-mer frequency, TF over GST control) with ETV7; 1.2 fold enrichment (6-mer frequency, TF over GST control) with ELF5. Besides, the binding signal is 1.24 fold enrichment (6-mer frequency, TF over GST control) with ETV3 and 1.23 fold enrichment (6-mer frequency, TF over GST control) in the experiment with ETV6.

Regarding GAAATG, the binding signal with ERF is 1.5 fold enrichment (6-mer frequency, TF over GST control); with ETV3L, 1.59 fold enrichment (6-mer frequency, TF over GST control); in the experiment with ETS2 it was 1.63 fold enrichment (6-mer frequency, TF over GST control); with SPDEF, 1.45 fold enrichment (6-mer frequency, TF over GST control); with ETV7, 1.6 fold enrichment (6-mer frequency, TF over GST control); with ELF5, 1.87 fold enrichment (6-mer frequency, TF over GST control). Further, the binding signal was 1.68 fold enrichment (6-mer frequency, TF over GST control) with ETV3 and 1.75 fold enrichment (6-mer frequency, TF over GST control) with ETV6.

GTGGCT: the binding signal is 1.18 fold enrichment (6-mer frequency, TF over GST control) with ERF; 1.07 fold enrichment (6-mer frequency, TF over GST control) with ETV3L; 1.14 fold enrichment (6-mer frequency, TF over GST control) with ETS2; 1.03 fold enrichment (6-mer frequency, TF over GST control) with SPDEF; 1.1 fold enrichment (6-mer frequency, TF over GST control) in the experiment with ETV7; 1.03 fold enrichment (6-mer frequency, TF over GST control) in the experiment with ELF5. The binding signal with ETV3 was 1.12 fold enrichment (6-mer frequency, TF over GST control); with ETV6, 1.07 fold enrichment (6-mer frequency, TF over GST control).

In the case of ACTGAA, the binding signal with ERF is 1.13 fold enrichment (6-mer frequency, TF over GST control); in the experiment with ETV3L, 1.1 fold enrichment (6-mer frequency, TF over GST control); with ETS2, 1.23 fold enrichment (6-mer frequency, TF over GST control); with SPDEF, 1.21 fold enrichment (6-mer frequency, TF over GST control); with ETV7, 1.06 fold enrichment (6-mer frequency, TF over GST control); in the experiment with ELF5 it was 1.11 fold enrichment (6-mer frequency, TF over GST control). Moreover, the binding signal is 1.21 fold enrichment (6-mer frequency, TF over GST control) in the experiment with ETV3 and 1.17 fold enrichment (6-mer frequency, TF over GST control) with ETV6.

Take ATACGT: the binding signal in the experiment with ERF is 1.11 fold enrichment (6-mer frequency, TF over GST control); with ETV3L it was 1.18 fold enrichment (6-mer frequency, TF over GST control); in the experiment with ETS2, 1.19 fold enrichment (6-mer frequency, TF over GST control); with SPDEF it was 1.23 fold enrichment (6-mer frequency, TF over GST control); with ETV7, 1.1 fold enrichment (6-mer frequency, TF over GST control); with ELF5, 1.14 fold enrichment (6-mer frequency, TF over GST control). Also, the binding signal was 1.14 fold enrichment (6-mer frequency, TF over GST control) in the experiment with ETV3 and 1.14 fold enrichment (6-mer frequency, TF over GST control) with ETV6.
